Screen size: about 410,000 compounds; about 2,400 (0.59%) were called active. Shown is part of a subset that was picked to be rich in actives. Unmarked numbers belong to inactive results. Cut-off read from the data, not from the text of the source: active = max activation above about 30%; inactive = the rest.
Each compound was assayed against D(3) dopamine receptor (Homo sapiens) (UniProt P35462) (assay: qHTS of D3 Dopamine Receptor Agonist: qHTS). Details: D3R DiscoveRx beta-arrestin cells, luminescence, 90 min; active compounds read high.
Sequence of D(3) dopamine receptor (Homo sapiens) (P35462 whole entry, looked up): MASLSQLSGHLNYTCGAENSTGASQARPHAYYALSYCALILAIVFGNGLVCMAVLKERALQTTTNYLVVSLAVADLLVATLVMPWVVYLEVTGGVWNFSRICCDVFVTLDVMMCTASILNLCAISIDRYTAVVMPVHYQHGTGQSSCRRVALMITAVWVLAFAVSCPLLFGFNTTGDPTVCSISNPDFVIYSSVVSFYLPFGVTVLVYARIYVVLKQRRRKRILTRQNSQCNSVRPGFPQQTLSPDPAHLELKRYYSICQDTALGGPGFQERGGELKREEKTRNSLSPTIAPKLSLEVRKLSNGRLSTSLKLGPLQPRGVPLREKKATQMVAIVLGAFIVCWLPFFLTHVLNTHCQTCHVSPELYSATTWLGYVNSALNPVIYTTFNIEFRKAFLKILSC
Method in brief: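 Cells at 1500/well, incubated overnight, then treated with pinned compounds (dopamine as control) for 90 min at 37 degrees C. DiscoveRx reagent added for 30 - 60 minutes at room temperature; luminescence read.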
Note: 0% is about no effect.

Row | Structure (SMILES) | max activation
1 | O=C1OC(/C=C/c2ccccc2)=NC/1=C/c1ccco1 | 30.1% (active)
2 | CCCn1c2ccccc2c2cnn(CC(=O)N3CCCC(C(=O)OCC)C3)c(=O)c21 (centres undefined) | 6.55%
3 | Cc1c(NS(=O)(=O)c2ccc(Cl)cc2)c(=O)n(-c2ccccc2)n1C | 0.215%
4 | CN(Cc1ccccc1)C(=O)c1cc2c(=O)n(C)c3ccccc3c2s1 | -16.8%
5 | COc1ccc(NC(C)=O)cc1NC(=O)CN1CCN(c2ccc(F)cc2)CC1 | 3.91%
6 | COCc1cccc(-c2csc(C(O)c3ccc(F)cc3)n2)c1 (centres undefined) | -13.4%
7 | N#CCSc1nc2ccc(N3CCOCC3)cc2c(=O)n1CCc1ccccc1 | 3.32%
8 | COc1ccc(-c2nc3sc(CCNS(=O)(=O)c4ccc(F)c(C)c4)c(C)n3n2)cc1 | 6.72%
9 | CCCC(=O)N1CCN(c2nc3c(OC)ccc(C)c3s2)CC1 | 3.21%
10 | Cc1noc(C)c1S(=O)(=O)N1CCCC(C(=O)Nc2nccs2)C1 (centres undefined) | 2.46%
11 | Cc1cccc(NC(=O)c2nc[nH]c2C(=O)NCC(=O)OCc2ccccc2)c1 | 74.4% (active)
12 | Cc1ccc(CN2CCC(CNC(=O)c3cnn(-c4ccccc4Cl)c3C3CCN(C(=O)OC(C)(C)C)CC3)CC2)cc1 | -13.6%
13 | Cc1oc2c(C)c3oc(=O)c(CC(=O)N[C@@H](CC(C)C)C(=O)N[C@@H](Cc4ccccc4)C(=O)O)c(C)c3cc2c1C | 11.4%
14 | COC(=O)c1ccc2nc(-c3ccc(C)cc3)c(Cc3ccc(OC)cc3C)n2c1 | -2.45%
15 | CCNS(=O)(=O)c1cc(-c2nnc(Nc3cccc(C(F)(F)F)c3)c3ccccc23)ccc1C | 13.3%
16 | CCc1cccc(NC(=O)CN(C)S(=O)(=O)c2ccc3[nH]c4c(c3c2)CCCC4)c1 | -8.32%
17 | O=C(O)CCCCC(=O)O | 2.29%
18 | CN(C)CCCSc1ccccc1NC(=O)/C=C/c1ccccc1 | -15.8%
19 | Cc1cccc(N2CCN(C(=O)CCn3c(=O)c4cccn4c4cccnc43)CC2C)c1 (centres undefined) | 14.9%
20 | Cc1ccccc1C(=O)Nc1sc2c(c1C(=O)N1CCC(C)CC1)CCCC2 | -2.21%
21 | COc1cc(C(=O)N2CCN(C/C=C/c3ccccc3)CC2)cc(OC)c1C | 49.9% (active)
22 | N#Cc1ccc(-c2ccc(Cl)cc2)nc1Oc1ccc(F)cc1 | 34.7% (active)

Row | Structure (SMILES) | max activation
23 | O=C(COC(=O)c1cc(=O)[nH]c2ccccc12)NCc1cccc(Cl)c1 | 3.7%
24 | Cc1ccc(OC(=O)CSc2nnc(-c3cccs3)o2)cc1 | 7.3%
25 | COc1ccc(NC(C)=O)cc1NC(=O)CN1CCN(C2c3ccccc3-c3ccccc32)CC1 | 46.6% (active)
26 | COc1ccc2cc(CNc3ccc(OC)c(OC)c3)c(=O)n(CC(=O)Nc3ccccc3F)c2c1 | 2.84%
27 | Cc1cc(NS(=O)(=O)c2ccc(NC(=O)c3ccccc3C)cc2)nc(C)n1 | 0.492%
28 | COc1cc(OC)c(C(=O)NNC(=O)c2ccc(NS(=O)(=O)c3cccs3)cc2)cc1OC | 2.22%
29 | O=C(NCCN1C(=O)S/C(=C\c2cccnc2)C1=O)c1ccc(S(=O)(=O)N2CCCC2)cc1 | 31.1% (active)
30 | CCC1(C)CC(=O)NC1=O (centres undefined) | -5.68%
31 | COCOc1cc(O)c(C(=O)/C=C/c2ccc(OCOC)c(OCOC)c2)c(OCOC)c1 | 32% (active)
32 | Cc1ccccc1OCC(O)CN1CCN(c2ccccn2)CC1 (centres undefined) | 41.3% (active)
33 | CCCCNc1c(-c2cccc(Sc3ccc(OC)cc3)c2)nc2ccccn12 | 13.9%
34 | Fc1ccc(-c2nn(-c3ccccc3Cl)c3c2cnc2ccccc23)cc1 | 0.11%
35 | CCCN(CCc1ccccc1)C1CCc2c(O)cccc2C1 (centres undefined) | 110% (active)
36 | CCN1CCN(C(=O)N[C@@H](C(=O)N[C@@H]2C(=O)N3[C@@H]2SC(C)(C)[C@H]3C(=O)O)c2ccccc2)C(=O)C1=O | -1.19%
37 | C=C1CC[C@H](O)CC1=C/C=C1\CCC[C@]2(C)[C@@H]([C@H](C)/C=C/[C@H](C)C(C)C)CC[C@@H]12 | 14.3%
38 | COC(=O)c1ccccc1NS(=O)(=O)c1ccc2c(c1)CCCN2C(C)=O | -8.34%
39 | Cc1cccc(N2CCN(C(=O)CCSCc3ccccc3F)CC2)c1C | -6.07%
40 | O=S(=O)(NCCS(=O)(=O)N1CCN(c2ccccc2)CC1)c1ccc(Cl)cc1 | 0.296%
41 | Cc1cccc2c(=O)cc(CSc3ccccc3NC(=O)C(C)C)[nH]c12 | 3.87%
42 | Cc1oc2ccc(O)c(CN3CCCCC3)c2c1C(=O)Nc1cccc(C(F)(F)F)c1 | 0.725%
43 | c1ccc2cc(C3=NCCN3)ccc2c1 | -15.2%
44 | CSc1ccc(CCNC(=O)C2CCN(c3nnc(-n4cccc4)s3)CC2)cc1 | -2.44%

— PubChem BioAssay AID652048 (National Center for Advancing Translational Sciences (NCATS), 2013)
